Measurements published in PubChem BioAssay (NCATS).
Inconclusive results are not listed. A number with no mark means an inactive call. Activity calls are given as the source filed them. Calls come from the whole dose curve; as a rule, active = well fitted inhibition curve with a large enough effect; inconclusive = small, poorly fitted or top-dose-only effect; inactive = no such curve, though single readings can be large or run the other way.

Test system: Zika virus NS2B-NS3 protease (unlinked complex)
Assay: Primary screen GU Rhodamine qHTS for Zika virus inhibitors: Unlinked NS2B-NS3 protease assay (AID 1347159); note: nearly all actives have a fitted effect of over 60% in size
Conditions: Recombinant ZIKV NS2B-NS3 protease, Rhodamine110 substrate fluorescence; series mostly up to 107 µM; activity change, negative = inhibition: at the top concentration
Summary of the method: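 Buffer 10 mM Tris-HCl pH 8.0, 0.01% Tween 20. Unlinked protease 25 nM; compound preincubation 15 min, RT, protected from light. Substrate Rhod110, 1.5 microM; ~15% conversion in 15 min.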
% is set by controls: 0 for no effect and ±100 for the full control effect; potency is the fitted concentration of half-maximal effect.

SMILES | Potency | activity change, negative = inhibition
CC1=C(/C=C/C(C)=C\C=C\C(C)=C/C(=O)O)C(C)(C)CCC1 | 20 µM (active) | –
COc1cc(/C=C/C(=O)OC[C@H]2O[C@@](CO)(O[C@H]3O[C@H](CO)[C@@H](O)[C@H](O)[C@H]3O)[C@@H](OC(=O)/C=C/c3ccc(O)c(OC)c3)[C@@H]2O)ccc1O | – | -20.9% [at 32.5 µM]
CC1CC(O)C2(OC1=O)OC1C(O)C3C4CCC5CC(OC6OC(CO)C(O)C(O)C6OC6OC(C)C(O)C(O)C6O)CCC5(C)C4CCC3(C)C1C2C (stereo unspecified) | – | -5.51% [at 32.5 µM]
C#CC[C@H](c1nc2cc(Cl)ccc2c(=O)n1Nc1ccccc1)N(CCCN)C(=O)c1cccc(Cl)c1F | – | 149%
COC(=O)C1=CO[C@@H](O[C@@H]2O[C@H](CO)[C@@H](O)[C@H](O)[C@H]2O)[C@@H]2C(CO)=CC[C@]12O | – | -14.1% [at 57.1 µM]
CN(C)c1ccc2c(c1)OC(N)=C(C#N)C2c1cccc(C(F)(F)F)c1 (stereo unspecified) | – | 0%
